Reference: PubChem BioAssay AID1159580 (chemical genetic matrix, 2015)
Several values for one entry are separate records, joined by “and”; a condition that tells them apart may be missing. Equal entries are not always repeated. Among all 5,500 compounds or so, about 2,000 (36%) were called active. Not shown: some 18% with an inconclusive outcome. Rule as the data show it: active = normalized growth mostly below about 0.91 (no sharp cut-off); inconclusive = no clear call, values can overlap the other calls; inactive = mostly above about 0.92. This is one part of the list.

Assay: chemical genetic growth profiling, strain panel (AID 1159580);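 also: tested at 20 µM; growth read once vehicle control cultures reached saturation at 30 °C; 1 = growth at the plate median or of vehicle wells; lower values mean less growth of the strain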
Details: S. cerevisiae deletion strains, growth OD

Measured: normalized growth

CCC(C)C(=O)O[C@@H]1C[C@@]2(C)[C@H](c3ccoc3)OC(=O)CC23OC2(C)O[C@]14[C@]1(C)[C@@H](CC(=O)OC)C5(C)CC1(O)[C@](O)(C5OC(=O)C1(C)OC1C)[C@@H](OC(C)=O)[C@]34O2 (some centres undefined)
inactive: locus YAL013W, strain DEP1, stronger effect = lower value 1.02 | locus YAL021C, strain ccr4, stronger effect = lower value 0.996 | locus YAL026C, strain drs2, stronger effect = lower value 0.988 | locus YAL030W, strain snc1, stronger effect = lower value 0.991 | locus YBL061C, strain skt5, stronger effect = lower value 1 | locus YBR009C, strain hhf1, stronger effect = lower value 1.01 | locus YBR021W, strain FUR4, stronger effect = lower value 1.03 | locus YBR023C, strain chs3, stronger effect = lower value 1.01 | locus YBR171W, strain sec66, stronger effect = lower value 0.978 | locus YBR229C, strain ROT2, stronger effect = lower value 1.01 | locus YBR231C, strain swc5, stronger effect = lower value 0.995 | locus YBR279W, strain paf1, stronger effect = lower value 1 | locus YCL011C, strain gbp2, stronger effect = lower value 0.983 | locus YCL016C, strain dcc1, stronger effect = lower value 1.01 | locus YCL029C, strain bik1, stronger effect = lower value 1.02 | locus YCL061C, strain MRC1, stronger effect = lower value 1.01 | locus YCL069W, strain vba3, stronger effect = lower value 0.98 | locus YCR088W, strain abp1, stronger effect = lower value 0.995 | locus YDL005C, strain med2, stronger effect = lower value 0.978 | locus YDL035C, strain GPR1, stronger effect = lower value 0.963 | locus YDL040C, strain nat1, stronger effect = lower value 0.982 | locus YDL074C, strain BRE1, stronger effect = lower value 0.994 | locus YDL101C, strain DUN1, stronger effect = lower value 1.02 | locus YDL185W, strain tfp1, stronger effect = lower value 1.02 | locus YDL192W, strain arf1, stronger effect = lower value 0.995 | locus YDR001C, strain nth1, stronger effect = lower value 0.997 | locus YDR069C, strain doa4, stronger effect = lower value 1.01 | locus YDR101C, strain arx1, stronger effect = lower value 1.02 | locus YDR159W, strain sac3, stronger effect = lower value 1.02 | locus YDR162C, strain NBP2, stronger effect = lower value 0.979 | locus YDR195W, strain ref2 0.969 | locus YDR297W, strain sur2, stronger effect = lower value 0.995 | locus YDR318W, strain mcm21, stronger effect = lower value 1.02 | locus YDR334W, strain swr1, stronger effect = lower value 0.983 | locus YDR335W, strain msn5, stronger effect = lower value 0.992 | locus YDR388W, stronger effect = lower value 1.02 | locus YDR392W, strain spt3, stronger effect = lower value 0.918 | locus YDR502C, strain sam2, stronger effect = lower value 1.03 | locus YEL003W, strain gim4, stronger effect = lower value 0.993 | locus YEL037C, strain rad23, stronger effect = lower value 0.995 | locus YEL061C, strain CIN8 (second series), stronger effect = lower value 0.988 | locus YEL061C, strain CIN8, stronger effect = lower value 1 | locus YER015W, strain faa2, stronger effect = lower value 1 | locus YER016W, strain bim1, stronger effect = lower value 0.995 | locus YER110C, stronger effect = lower value 1.02 | locus YER111C, strain swi4, stronger effect = lower value 0.976 | locus YER155C, strain BEM2 (second series), stronger effect = lower value 1 | locus YER155C, strain BEM2, stronger effect = lower value 1.01 | locus YER167W, strain BCK2, stronger effect = lower value 1 | locus YFR010W, strain ubp6, stronger effect = lower value 0.985 | locus YGL078C, strain dbp3, stronger effect = lower value 1.05 | locus YGL086W, strain mad1, stronger effect = lower value 1.01 | locus YGL167C, strain pmr1, stronger effect = lower value 0.995 | locus YGL173C, strain kem1, stronger effect = lower value 0.993 | locus YGL227W, strain vid30, stronger effect = lower value 0.994 | locus YGL240W, strain doc1, stronger effect = lower value 0.977 | locus YGL248W, strain PDE1, stronger effect = lower value 1.01 | locus YGL253W, strain hxk2, stronger effect = lower value 0.952 | locus YGR078C, strain PAC10, stronger effect = lower value 1.02 | locus YGR135W, strain pre9, stronger effect = lower value 1.04 | locus YGR229C, strain SMI1, stronger effect = lower value 1.03 | locus YGR252W, strain gcn5, stronger effect = lower value 1.04 | locus YHR013C, strain ard1, stronger effect = lower value 0.984 | locus YHR027C, strain rpn1, stronger effect = lower value 0.996 | locus YHR030C, strain SLT2, stronger effect = lower value 1.02 and 0.954 | locus YHR079C, strain IRE1 (second series), stronger effect = lower value 1.02 | locus YHR079C, strain IRE1, stronger effect = lower value 0.962 | locus YHR094C, strain hxt1, stronger effect = lower value 1.02 | locus YHR129C, strain ARP1, stronger effect = lower value 1 | locus YHR142W, strain chs7, stronger effect = lower value 0.984 | locus YHR200W, strain rpn10, stronger effect = lower value 1.02 | locus YIL066C, strain RNR3, stronger effect = lower value 0.999 | locus YIL073C, strain SPO22, stronger effect = lower value 1.04 | locus YIL125W, strain kgd1, stronger effect = lower value 1.02 | locus YIR030C, strain dcg1, stronger effect = lower value 1.02 | locus YJL092W, strain hpr5, stronger effect = lower value 0.986 | locus YJL095W, strain BCK1 (second series), stronger effect = lower value 1 | locus YJL095W, strain BCK1, stronger effect = lower value 1.01 and 0.948 | locus YJL115W, strain asf1, stronger effect = lower value 1 | locus YJL129C, strain trk1, stronger effect = lower value 0.983 | locus YJL134W, strain LCB3, stronger effect = lower value 1.01 | locus YJL154C, strain vps35, stronger effect = lower value 0.993 | locus YJL164C, strain tpk1, stronger effect = lower value 1.01 | locus YJL166W, strain qcr8, stronger effect = lower value 0.987 | locus YJL168C, strain set2, stronger effect = lower value 1.02 | locus YJL187C, strain SWE1 (second series), stronger effect = lower value 1.02 | locus YJL187C, strain SWE1, stronger effect = lower value 1 | locus YJR066W, strain TOR1, stronger effect = lower value 0.912 | locus YJR075W, strain HOC1, stronger effect = lower value 1.02 | locus YKL009W, strain mrt4, stronger effect = lower value 0.989 | locus YKL068W, stronger effect = lower value 1 | locus YKL085W, strain MDH1 (second series), stronger effect = lower value 1 | locus YKL085W, strain MDH1, stronger effect = lower value 1 | locus YKL160W, strain elf1, stronger effect = lower value 1.02 | locus YKR001C, strain vps1, stronger effect = lower value 1.01 | locus YKR026C, strain gcn3, stronger effect = lower value 1 | locus YKR091W, strain srl3, stronger effect = lower value 0.996 | locus YLL001W, strain dnm1, stronger effect = lower value 1.01 | locus YLL026W, stronger effect = lower value 1 | locus YLL041C, strain sdh2, stronger effect = lower value 0.987 | locus YLR027C, strain aat2, stronger effect = lower value 1.01 | locus YLR039C, strain RIC1, stronger effect = lower value 0.683 | locus YLR058C, strain SHM2, stronger effect = lower value 1 | locus YLR102C, strain apc9, stronger effect = lower value 1.03 | locus YLR113W, strain HOG1, stronger effect = lower value 1 | locus YLR221C, strain rsa3, stronger effect = lower value 0.978 | locus YLR258W, strain gsy2, stronger effect = lower value 0.988 | locus YLR268W, strain sec22, stronger effect = lower value 0.995 | locus YLR320W, strain mms22, stronger effect = lower value 0.979 | locus YLR330W, strain CHS5, stronger effect = lower value 1.02 | locus YLR342W, strain FKS1 (second series), stronger effect = lower value 0.981 | locus YLR342W, strain FKS1, stronger effect = lower value 0.977 | locus YLR357W, strain rsc2, stronger effect = lower value 1.01 | locus YLR370C, strain arc18, stronger effect = lower value 0.971 | locus YLR371W, strain rom2, stronger effect = lower value 1.01 | locus YLR384C, strain iki3, stronger effect = lower value 1.01 | locus YLR418C, strain cdc73, stronger effect = lower value 1.01 | locus YML016C, strain PPZ1, stronger effect = lower value 1 | locus YML032C, strain rad52, stronger effect = lower value 1.01 | locus YML120C, strain ndi1, stronger effect = lower value 0.992 | locus YML124C, strain tub3, stronger effect = lower value 1.01 | locus YMR058W, strain fet3, stronger effect = lower value 1.01 | locus YMR078C, strain ctf18, stronger effect = lower value 1.02 | locus YMR125W, strain sto1, stronger effect = lower value 0.991 | locus YMR129W, stronger effect = lower value 0.999 | locus YMR205C, strain PFK2, stronger effect = lower value 1.01 | locus YMR223W, strain ubp8, stronger effect = lower value 1.02 | locus YMR231W, strain pep5, stronger effect = lower value 0.945 | locus YMR307W, strain GAS1, stronger effect = lower value 0.925 | locus YNL067W, strain RPL9B, stronger effect = lower value 1.03 | locus YNL071W, strain lat1, stronger effect = lower value 0.994 | locus YNL183C, strain NPR1, stronger effect = lower value 0.928 | locus YNL209W, strain ssb2, stronger effect = lower value 0.995 | locus YNL233W, strain BNI4, stronger effect = lower value 1.03 | locus YNL248C, strain rpa49, stronger effect = lower value 0.975 | locus YNL250W, strain rad50, stronger effect = lower value 1.05 | locus YNL271C, strain bni1, stronger effect = lower value 1.02 | locus YNL298W, strain CLA4, stronger effect = lower value 1.02 | locus YNL307C, strain MCK1, stronger effect = lower value 1.03 | locus YNL322C, strain KRE1 (second series), stronger effect = lower value 0.984 | locus YNL322C, strain KRE1, stronger effect = lower value 1.02 | locus YNR049C, strain mso1, stronger effect = lower value 0.999 | locus YNR052C, strain pop2, stronger effect = lower value 1.03 | locus YOL012C, strain htz1 0.597 | locus YOL147C, strain pex11, stronger effect = lower value 1.02 | locus YOR001W, strain rrp6, stronger effect = lower value 0.941 | locus YOR061W, strain CKA2, stronger effect = lower value 1 | locus YOR069W, strain VPS5, stronger effect = lower value 1.01 | locus YOR070C, strain gyp1, stronger effect = lower value 0.994 | locus YOR080W, strain dia2, stronger effect = lower value 0.985 | locus YOR083W, strain WHI5, stronger effect = lower value 1.03 | locus YOR106W, strain vam3, stronger effect = lower value 1.02 | locus YOR136W, strain idh2, stronger effect = lower value 0.999 | locus YOR144C, strain elg1, stronger effect = lower value 1.02 | locus YOR184W, strain ser1, stronger effect = lower value 0.996 | locus YOR231W, strain MKK1, stronger effect = lower value 0.978 | locus YOR265W, strain rbl2, stronger effect = lower value 0.994 | locus YOR270C, strain vph1, stronger effect = lower value 0.779 | locus YOR290C, strain snf2, stronger effect = lower value 1 | locus YOR316C, strain cot1, stronger effect = lower value 1.02 | locus YPL051W, strain arl3, stronger effect = lower value 1.01 | locus YPL078C, strain atp4, stronger effect = lower value 1.01 | locus YPL106C, strain sse1, stronger effect = lower value 1.02 | locus YPL240C, strain hsp82, stronger effect = lower value 0.989 | locus YPL241C, strain CIN2, stronger effect = lower value 1.01 | locus YPL256C, strain CLN2, stronger effect = lower value 0.965 | locus YPR119W, strain clb2, stronger effect = lower value 1.01 | locus YPR141C, strain kar3, stronger effect = lower value 1.03 | locus YPR163C, strain tif3, stronger effect = lower value 1.02 | locus YPR167C, strain met16, stronger effect = lower value 1.02 | strain wtn01, stronger effect = lower value 1
active: locus YDR137W, strain rgp1, stronger effect = lower value 0.726 | locus YLR262C, strain YPT6 (second series), stronger effect = lower value 0.711 | locus YLR262C, strain YPT6, stronger effect = lower value 0.602
